Assay results as given in PubChem BioAssay AID2562 (National Center for Advancing Translational Sciences (NCATS), 2010).
Results filed as inconclusive are left out. The source made the active and inactive calls. Calls come from the whole dose curve; as a rule, active = well fitted curve in the direction sought with a large enough effect; inconclusive = small, poorly fitted or top-dose-only effect, or effect the other way, or another doubt; inactive = no such curve, though single readings can be large or run the other way.

The compounds below were run against Pyruvate kinase PKLR (Homo sapiens) (UniProt P30613) (assay: Secondary LDH Assay for Activators of Human Reticulocyte Pyruvate Kinase: for Probe SAR). Conditions: purified hPK-R, LDH-coupled NADH fluorescence kinetic; series mostly up to 58.4 µM; activity change, positive = activation: at the top concentration.
Sequence of Pyruvate kinase PKLR (Homo sapiens) (P30613 whole entry, looked up): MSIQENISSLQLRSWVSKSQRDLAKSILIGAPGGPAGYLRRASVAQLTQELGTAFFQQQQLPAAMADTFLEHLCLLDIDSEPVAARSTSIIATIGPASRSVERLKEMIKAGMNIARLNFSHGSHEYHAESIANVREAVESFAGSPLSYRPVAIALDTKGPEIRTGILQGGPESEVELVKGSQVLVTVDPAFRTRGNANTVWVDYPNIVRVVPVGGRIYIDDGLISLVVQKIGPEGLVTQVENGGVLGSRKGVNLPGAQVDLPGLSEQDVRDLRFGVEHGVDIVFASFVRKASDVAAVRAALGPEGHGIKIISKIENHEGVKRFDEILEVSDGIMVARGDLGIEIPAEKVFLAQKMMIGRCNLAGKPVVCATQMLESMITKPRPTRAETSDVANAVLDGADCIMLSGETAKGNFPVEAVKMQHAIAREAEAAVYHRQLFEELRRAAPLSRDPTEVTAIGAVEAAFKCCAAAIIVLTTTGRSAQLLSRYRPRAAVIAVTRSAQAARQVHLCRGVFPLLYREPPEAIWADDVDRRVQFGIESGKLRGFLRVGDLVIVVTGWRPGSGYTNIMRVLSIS
Text: NIH Chemical Genomics Center [NCGC] Wael M. Rabeh, Lyudmila Nedyalkova and Hee-Wan Park [Structural Genomics Consortium, 100 College St. Toronto, Ontario, Canada] NCGC Assay Overview: Human pyruvate kinase reticulocyte (hPK-R) enzyme was supplied as a highly purified (>95% pure) preparation from Structural Genomics Consortium in Toronto (Ontario, Canada) and a secondary assay was used to evaluate compounds. This assay couples the formation of pyruvate from hPK-R using lactate dehydrogenase (LDH) and NADH. The depletion of NADH is followed in a fluorescent-based kinetic assay that follows the formation of pyruvate to lactate, as catalyzed LDH. Pyruvate kinase substrates, PEP and ADP, were present in the assay at 0.1 mM and 4 mM respectively. In this kinetic assay initial rates were determined by following the fluorescence of NADH depletion.
NCGC Assay Protocol Summary: Three uL of substrate mix (final concentration, 50 mM Tris-Cl pH 8.0, 200 mM KCl, 15 mM MgCl2, 0.1 mM PEP, 4.0 mM ADP, and 0.2 mM NADH) was dispensed into black-solid 1536 well plates. 23 nL of compounds were delivered by a pin tool and 1 uL of enzyme mix (final concentrations, 10 nM hPK-R and 1 uM of LDH) was added. Plates were immediately placed in ViewLux (Perkin Elmer) and NADH fluorescence was determined at 30 second exposure intervals for between 3 and 6 minutes. Data were normalized to the uninhibited and EC100 activation using known activators such as fructose-bis-phosphate.

Activity change, positive = activation, inactive:
Cc1cc(N2C(=O)c3ccccc3C2=O)no1 11.2%
O=C1c2ccccc2C(=O)N1c1noc2ccccc12 2.08%
Cc1ccc2nc(-c3ccc(C)o3)c(NC3CCCC3)n2c1 -15.8%
O=C1c2ccccc2C(=O)N1c1cnc2ccccc2c1 1.73%
O=C1CCc2cc(S(=O)(=O)Nc3ccc(-c4ccccc4)cc3)ccc2N1 -1.35%
O=C1CCc2cc(S(=O)(=O)Nc3cccc(-c4ccccc4)c3)ccc2N1 0.369%
COc1ccccc1N1C(=O)c2ccccc2C1=O 8.45%
O=C1c2ccccc2C(=O)N1Cc1ccccc1 -4.18%
O=S1(=O)N=C(Oc2ccc(Cl)cc2)c2ccccc21 11.9%
Cc1ccc(NS(=O)(=O)c2ccc(N3CCCC3=O)cc2)cc1C 1.79%
Cc1ccc(NS(=O)(=O)c2ccc(F)cc2)cc1C 18.4%
Cc1ccc(NS(=O)(=O)c2ccc3c(c2)CCCC(=O)N3)cc1C 8.4%
O=C1c2ccccc2C(=O)N1c1ccc(O)cc1 10.6%
O=S1(=O)N=C(Oc2ccccc2Cl)c2ccccc21 7.37%
O=C1c2ccccc2C(=O)N1c1ccncc1 7.23%
Nc1cccc(S(=O)(=O)N2CCCN(S(=O)(=O)c3ccc4c(c3)OCCO4)CC2)c1 25.1%
O=C1CCc2cc(S(=O)(=O)Nc3ccc(F)cc3)ccc2N1 4.65%
Cc1ccc(NS(=O)(=O)c2cc3c(cc2Cl)CCC(=O)N3)cc1C 16.1%
O=C1c2ccccc2C(=O)N1c1cc(=O)c2ccccc2[nH]1 6.46%
Cc1ccc(NS(=O)(=O)c2ccc(-c3ccccc3)cc2)cc1C 8.23%
CSc1cc2c(s1)c1cnn(Cc3cccc(N)c3)c(=O)c1n2C 21.1%
Cc1ccc(NS(=O)(=O)c2ccc3c(c2)N(C)C(=O)CO3)cc1C 12.6%
O=C1CCc2cc(S(=O)(=O)Nc3ccncc3)ccc2N1 12.1%
O=C1c2ccccc2C(=O)N1Cc1cccnc1 -0.262%
Cc1ccc(-c2nc3cnccn3c2Nc2ccc(C(C)C)cc2)o1 17.8%
CC(=O)Nc1ccc(S(=O)(=O)Nc2ccc(C)c(C)c2)cc1 2.28%
O=C1c2ccccc2C(=O)N1Cc1ccccn1 -3.89%
O=C1c2ccccc2C(=O)N1c1cccc2ccncc12 -0.363%
Cc1ccc(NS(=O)(=O)c2ccc3c(c2)N(C)CCO3)cc1C 11.6%
COc1cc(N2C(=O)c3ccccc3C2=O)c2ncccc2c1 -7.54%
Cc1ccc(NS(=O)(=O)c2cc3c(cc2N(C)C)CCC(=O)N3)cc1C 6.64%
Cc1ccc(NS(=O)(=O)c2ccc3c(c2)CCC(=O)N3)cc1 4.72%
Cc1ccc(NS(=O)(=O)c2cc3c(cc2C)OCC(=O)N3)cc1C 9.35%
COc1ccc(NS(=O)(=O)c2ccc3c(c2)CCC(=O)N3)cc1 3.97%
O=C1CCc2cc(S(=O)(=O)Nc3cccnc3)ccc2N1 -0.0937%
Cc1ccc(NS(=O)(=O)c2cc3c(cc2N(C)C)NC(=O)CC3)cc1C 5.45%
CNc1cccc(S(=O)(=O)N2CCN(S(=O)(=O)c3ccc4c(c3)OCCO4)CC2)c1 0.495%
Cc1ccc(NS(=O)(=O)c2ccc3c(c2)CCC(C)(C)O3)cc1C 7.9%
Cc1ccn2c(NC3CCCCC3)c(-c3ccc(C)o3)nc2c1 -17.6%
Cc1ccc(NS(=O)(=O)c2cc3c(cc2Br)NC(=O)CO3)cc1C 8.76%
